The results in this text go back to PubChem BioAssay (NCATS).

Assay [1] can be described thus: Cellular Toxicity (caspase-3) SK-N-SH (AID 661).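 Also: cells exposed to compound for 16 hours.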 In short, it runs like this: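 Luminescent Caspase-Glo 3/7 read-out after 16 hr compound exposure of SK-N-SH neuroblastoma cells at 37 °C. Signal increase normalized to DMSO (basal) and 10 uM staurosporine (100%); AC50 from Hill equation fits of qHTS concentration-response data.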
A short description of assay [2]: Cellular Toxicity (caspase-3) H-4-II-E (AID 663).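 Also: cells exposed to compound for 16 hr before readout.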 In short, it runs like this: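 Caspase 3/7 activation measured in H-4-II-E cells in complete culture medium after 16 hr treatment at 37 °C, using luciferase-coupled substrate readout; AC50 values come from Hill-equation fits of normalized concentration-response data.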
Assay [3] can be described thus: Cellular Toxicity (caspase-3) Hek293 (AID 664).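 Also: cells exposed to compound for 16 h at 37 °C before readout.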 The gist of the method: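 Luminescent Caspase-Glo 3/7 readout (aminoluciferin release) in HEK293 cells after 16 h compound treatment, 37 °C. Normalization: DMSO = basal, 100 uM tamoxifen = 100% stimulation. Concentration-response fitted with standard Hill equation for AC50.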
A short description of assay [4]: Cellular Toxicity (caspase-3) N2a (AID 665).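 Also: compound exposure lasted 16 h at 37 °C before readout.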 In short, it runs like this: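 Luminescent Caspase-Glo 3/7 readout in N2a mouse neuroblastoma cells after 16 h compound exposure at 37 °C. Signal scaled to DMSO (basal) and 10 uM staurosporine (100%). Concentration-response fitted with Hill equation for AC50.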
Assay [5] is described as follows: Cellular Toxicity (caspase-3) NIH 3T3 (AID 666). In short, it runs like this: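 NIH 3T3, 1000 cells/well, 5 hr settle then 16 hr compound at 37°C; Caspase-Glo 3/7, 20 min RT, luminescence. DMSO = basal, 100 uM tamoxifen = 100%. Hill-equation AC50, qHTS.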
The nature of assay [6]: Cell Viability - LYMP2-001 (AID 921). Also: potency is read from the fitted curve at half-maximal effect; nearly all actives have a fitted effect of over 70% in size. To be noted: LYMP2-001 lymphoblastoid cell viability. In short, it runs like this:
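Human lymphoblastoid LYMP2-001 cells, 2500 per well, in complete medium, treated 24 h at 37 C. Viability from cellular ATP by CellTiter-Glo luminescence; AC50 from Hill-equation fits of qHTS concentration-response.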

Assay [7] is described as follows: MultiTox-Fluor Cytotoxicity Assay - LYMP1-001 - Dead Cells (AID 946). In short, it runs like this:
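Cytotoxicity as increased dead-cell protease fluorescence (bis-AAF-R110, 485/520 nm), read 60 min after MultiTox-Fluor reagent. Human lymphoblastoid line exposed 16 h; Hill-fitted AC50, with DMSO as 0% and 15 uM tetraoctylammonium bromide as 100%.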

Assay [8] in a line: Cell Viability - LYMP1-002 - Assay at 16 hr (AID 948). Also: potency is read from the fitted curve at half-maximal effect. The note with it: LYMP1-002 lymphoblastoid cell viability. The gist of the method: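 LYMP1-002 human lymphoblastoid cells, 2500/well, were treated with compounds for 16 hr at 37 C in complete medium. Viability was read as intracellular ATP by CellTiter-Glo luminescence, and AC50 was derived from a Hill fit to concentration-response data.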

A short description of assay [9]: MultiTox-Fluor Cytotoxicity Assay - LYMP1-002 - Dead Cells (AID 960). Also: nearly all actives have a fitted effect of over 60% in size. In short, it runs like this:
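Readout: fluorescence at 485/520 from cell-impermeant bis-AAF-R110 cleaved by proteases leaking from damaged cells. LYMP1-002 lymphoblastoid line, 16 hr compound treatment at 37 C, concentration-response in qHTS format; Hill-equation AC50 values.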

Assay [10] can be described thus: MultiTox-Fluor Cytotoxicity Assay - LYMP1-003 - Dead Cells (AID 961). Also: nearly all actives have a fitted effect of over 70% in size. The gist of the method:
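Dead-cell protease release, detected as bis-AAF-R110 fluorescence at 485/520 nm, was measured in LYMP1-003 cells after 16 h compound treatment at 37 C. AC50 values came from Hill-modeled qHTS curves normalized to DMSO (0%) and 15 uM tetraoctylammonium bromide (100%).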

Assay [11] in a line: MultiTox-Fluor Cytotoxicity Assay - LYMP1-003 - Live Cells (AID 962).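 Also: potency is read from the fitted curve at half-maximal effect; cells exposed to compound for 16 hours at 37 °C.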 To be noted: LYMP1-003 lymphoblastoid cells, MultiTox-Fluor live-cell protease fluorescence. In short, it runs like this:
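Readout: live-cell fluorescence (Ex/Em=405/510) from GF-AFC cleavage after 60 min MultiTox-Fluor reagent at room temperature. Lymphoblastoid LYMP1-003 cells, 16 hr compound treatment, 37 C. Concentration-response fitted to standard Hill equation for AC50.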

The nature of assay [12]: Cell Viability - LYMP1-003 - Assay at 24 hr (AID 963). Also: potency is read from the fitted curve at half-maximal effect. The note with it: LYMP1-003 lymphoblastoid cell viability. In short, it runs like this:
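CellTiter-Glo luminescence (intracellular ATP) read after 24 hr, 37 C compound exposure of 2500 LYMP1-003 human lymphoblastoid cells/well in complete medium; qHTS concentration series; AC50 via standard Hill equation.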

Assay [13] is described as follows: Cell Viability - LYMP1-003 - Assay at 40 hr (AID 964). Also: potency is read from the fitted curve at half-maximal effect; nearly all actives have a fitted effect of over 60% in size. To be noted: LYMP1-003 lymphoblastoid viability. The gist of the method:
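LYMP1-003 lymphoblastoid cells, 2500/well; 5 hr preincubation, 40 hr compound exposure, 37 C; CellTiter-Glo 30 min RT; luminescence; Hill-fit AC50. Positive control tetraoctylammonium bromide.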

Assay [14] in a line: Cell Viability - LYMP2-003 (AID 965).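 Also: potency is read from the fitted curve at half-maximal effect; cells exposed to compounds for 24 h before reading; nearly all actives have a fitted effect of over 50% in size.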 To be noted: LYMP2-003 lymphoblastoid cell viability. The gist of the method:
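Human lymphoblastoid LYMP2-003 cells, 2500/well, exposed to compounds for 24 h at 37 C in complete medium. Viability read as intracellular ATP by CellTiter-Glo luminescence; AC50 from Hill-equation fits of qHTS concentration-response data.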

Assay [15] is described as follows: Cell Viability - LYMP2-004 (AID 966). Also: potency is read from the fitted curve at half-maximal effect; nearly all actives have a fitted effect of over 65% in size. To be noted: LYMP2-004 lymphoblastoid cell viability, qHTS. The gist of the method: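 Luminescent ATP read-out (CellTiter-Glo, 30 min RT) after 24 hr compound exposure at 37 C; 2500 lymphoblastoid cells/well, complete medium. Decrease in ATP = cytotoxicity; AC50 from standard Hill model.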
For orientation: In qHTS, concentration-response curves come from the screen itself.

The nature of assay [16]: Cell Viability - LYMP2-005 (AID 967). Also: potency is read from the fitted curve at half-maximal effect. To be noted: LYMP2-005 lymphoblastoid cell viability. In short, it runs like this: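 Human lymphoblastoid LYMP2-005 cells, 2,500 per well in complete medium, rested 5 h at 37C then compound-treated 24 h at 37C. Intracellular ATP read by CellTiter-Glo luminescence after 30 min at room temperature; AC50 from Hill-equation fits of concentration-response data.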

The nature of assay [17]: Cell Viability - LYMP2-009 (AID 968). Also: potency is read from the fitted curve at half-maximal effect; nearly all actives have a fitted effect of over 55% in size. The note with it: LYMP2-009 lymphoblastoid cell viability.
A short description of assay [18]: Cell Viability - LYMP2-011 (AID 969). Also: potency is read from the fitted curve at half-maximal effect; nearly all actives have a fitted effect of over 60% in size. To be noted: LYMP2-011 lymphoblastoid cells viability. The gist of the method: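 Luminescent ATP read-out (CellTiter-Glo, 30 min RT) after 24 hr compound exposure at 37 C in human lymphoblastoid cells, 2500 cells/well. Decreasing ATP indicates cytotoxicity; AC50 from standard Hill fit.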
Assay [19] in a line: Cell Viability - LYMP2-013 (AID 970). Also: potency is read from the fitted curve at half-maximal effect; nearly all actives have a fitted effect of over 55% in size. The note with it: LYMP2-013 lymphoblastoid cells viability. In short, it runs like this: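 CellTiter-Glo luminescence (cellular ATP) read after 30 min at RT. Cells: human lymphoblastoid line, 2500/well, 24 hr compound exposure at 37 C. Tetraoctylammonium bromide positive control; AC50 via standard Hill fit of qHTS titrations.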
A short description of assay [20]: Cell Viability - LYMP2-015 (AID 971). Also: potency is read from the fitted curve at half-maximal effect; nearly all actives have a fitted effect of over 55% in size. The note with it: LYMP2-015 lymphoblastoid cell viability. In short, it runs like this: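 qHTS cytotoxicity: 2500 cells/well, 5 hr 37 C, compound 24 hr 37 C, CellTiter-Glo 30 min RT, luminescence. Loss of ATP = toxicity; AC50 via standard Hill fit.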

SMILES strings stand for the structures. Values without a mark were called inactive. Records with an inconclusive call do not appear. Active and inactive are the calls of the source. Calls follow the shape of the dose curve; as a rule, active = well fitted curve in the direction sought with a large enough effect; inconclusive = small, poorly fitted or top-dose-only effect, or another doubt; inactive = no such curve, though single readings can be large; an effect the other way counts as inactive or inconclusive.

On to `O=C1c2c(O)ccc([N+](=O)[O-])c2C(=O)c2c([N+](=O)[O-])ccc(O)c21`, for which the result in assay [1], in assay [2], in [3], in [4], in assay [5] and in assay [7] was inactive. Further, the call in assay [9] and in assay [10] was inactive. The Potency is 50.1 µM (active) in [6]; 39.8 µM (active) in [8]; 50.1 µM (active) in assay [11]; 39.8 µM (active) in assay [12]; 39.8 µM (active) in assay [13]; 31.6 µM (active) in [14]. For the same compound, the Potency in assay [15] was 31.6 µM (active); in assay [16], 39.8 µM (active); in [17], 31.6 µM (active); in assay [18], 39.8 µM (active); in assay [19], 50.1 µM (active); in assay [20] it was 31.6 µM (active).
